# Gal4-VP16 FLuc – Gal4-VP16 reporter inhibition counter-screen | Drosophila S2 Gal4-VP16 UAS-luciferase, luminescence, 20 h | Potency, µM (top dose mostly 53.6 µM), without a hit: at the top dose activity, negative = inhibition, hits mostly inhibitors | 310,000 compounds, 3.5% hits | AID 2546;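 note: Gal4-VP16 expression switched on by copper sulfate through the metallothionein promoter; nearly all actives have a fitted effect of over 50% in size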
# RORg inh – inhibitors of mouse ROR gamma transcriptional activity; 310,000 compounds, 5.4% hits; AID 2551; Drosophila S2 Gal4-RORgamma UAS-luciferase reporter, 20 h; P51450; Potency, µM (top dose mostly 53.6 µM), for inactives: at the top dose activity change, negative = inhibition, most hits filed as inhibitors; note: nearly all actives have a fitted effect of over 60% in size
# Target sequence (P51450 whole entry, looked up, the tested form may be a part): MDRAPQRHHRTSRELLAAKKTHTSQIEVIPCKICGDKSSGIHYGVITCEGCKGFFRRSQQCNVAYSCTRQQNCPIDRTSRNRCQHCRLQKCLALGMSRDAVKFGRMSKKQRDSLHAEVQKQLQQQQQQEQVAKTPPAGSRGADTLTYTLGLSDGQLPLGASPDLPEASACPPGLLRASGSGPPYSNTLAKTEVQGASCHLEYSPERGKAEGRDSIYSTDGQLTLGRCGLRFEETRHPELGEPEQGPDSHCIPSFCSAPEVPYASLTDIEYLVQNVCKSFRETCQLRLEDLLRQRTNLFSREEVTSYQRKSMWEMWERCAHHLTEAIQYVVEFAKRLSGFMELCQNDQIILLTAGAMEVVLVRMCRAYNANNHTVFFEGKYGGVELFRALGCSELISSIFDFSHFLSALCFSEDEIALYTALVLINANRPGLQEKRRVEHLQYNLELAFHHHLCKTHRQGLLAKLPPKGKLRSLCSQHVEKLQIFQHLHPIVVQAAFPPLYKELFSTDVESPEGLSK
#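 Using a luciferase readout, inhibitors were identified by reduced reporter activity in Drosophila cells coexpressing a copper-inducible Gal4–ROR gamma fusion and UAS-driven Photinus luciferase, incubated 20 hr after 700 uM copper sulfate.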
# DT40 TDP1 CPT – DT40-hTDP1 cell growth loss with CPT | Potency, µM (series often up to 46.2 µM), for inactives: at the highest dose activity change, negative = growth inhibition, hits mostly inhibitors | chicken DT40 Tdp1-/-;hTDP1 cells + 20 nM CPT, ATP luminescence, 48 h | AID 686979 | 420,000 compounds, 12% hits; note: nearly all actives have a fitted effect of over 55% in size
#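 Chicken DT40 Tdp1-/- cells complemented with human TDP1, 400 cells/well, exposed to compounds plus 20 nM camptothecin for at least 48 h at 37 C; viability read as ATP content by CellTiter-Glo luminescence.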
# TDP1 cell noCPT – qHTS for Inhibitors of human tyrosyl-DNA phosphodiesterase 1 (TDP1): qHTS in cells in absence of CPT | DT40 Tdp1-/- hTDP1 cells, no CPT, ATP luminescence, 48 h | AID 686978, 2013 | 420,000 compounds, 15% hits | Potency, µM (series often up to 46.2 µM), for the others: at the top dose activity change, negative = growth inhibition, usual class: inhibitors; note: nearly all actives have a fitted effect of over 55% in size
#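 No-CPT arm: Tdp1-/-;hTDP1 DT40 cells (400/well) plus compounds, incubated ≥48 hr at 37 °C. Readout CellTiter-Glo luminescence.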
# TDP1 inh – TDP1 (human) enzyme inhibition. recombinant TDP1, AlphaScreen DNA substrate cleavage. Potency, µM (top dose mostly 130 µM), for the others: top-dose activity change, negative = inhibition, most hits filed as inhibitors. 350,000 compounds, 0.28% hits. AID 485290; note: nearly all actives have a fitted effect of over 40% in size
#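 Compounds were preincubated with Tdp1 (1 nM final) for 15 min at room temperature before substrate (15 nM final) started a 5 min reaction; beads (10 ug/ml final) were then added for 10 min before AlphaScreen detection.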
# An asterisk follows results filed as active; ? = inconclusive; nt = no result given; [ ] = remark or other dose. Hits are enriched below; roughly 19% of the tested compounds scored in any of these assays. Calls come from the whole dose curve; as a rule, active = well fitted curve in the direction sought with a large enough effect; inconclusive = small, poorly fitted or top-dose-only effect, or another doubt; inactive = no such curve, though single readings can be large; an effect the other way counts as inactive or inconclusive. % is set by controls: 0 for no effect and ±100 for the full control effect; potency is the fitted concentration of half-maximal effect.
SMILES,Gal4-VP16 FLuc,RORg inh,DT40 TDP1 CPT,TDP1 cell noCPT,TDP1 inh
COC(=O)c1ccccc1NC(=O)c1cnn2c(C(F)F)cc(C3CC3)nc12,4%,-1%,?,15µM*,9%
COC(=O)[C@@]1(Cc2ccc(OC)cc2)[C@H]2c3cc(C(=O)N(C)C)n(Cc4ccc(S(C)(=O)=O)cc4)c3C[C@H]2CN1C(=O)c1ccccc1,2%,24%,nt,nt,13%
Cc1ccc2cc(CN(Cc3cccs3)Cc3nnnn3CC3CCCO3)c(=O)[nH]c2c1 (stereo not given),-14%,-2%,?,?,2%
Cc1cn(Cc2ccccc2Cn2cc(C)c(=O)[nH]c2=O)c(=O)[nH]c1=O,0%,-1%,-6%,3%,nt
CC1(c2ccc3c(c2)OCO3)NC(=O)N(CC(=O)Nc2ccccc2)C1=O (stereo not given),nt,nt,-9%,-30%,-1%
CCCCOc1ccc(C(=O)N2CCC(C)CC2)cc1,12%,19%,-21%,-22%,7%
COc1ccc(-c2nc3ccc(NC(=O)COC(C)=O)cc3c(=O)n2Cc2ccccc2)cc1COc1ccc(NC(C)=O)cc1,nt,nt,?,11µM*,?
COc1ccc(CCNC(=O)CN(c2cc(C)cc(C)c2)S(=O)(=O)c2c(C)noc2C)cc1OC,-7%,-19%,?,18µM*,2%
Cc1ccc(S(=O)(=O)Oc2ccccc2/C=N/NC(=O)c2c(Cl)cnn2C)cc1,?,3.2µM*,?,?,5%[56.1 µM]
BrC(/C=N/N1CCN(Cc2ccccc2)CC1)=C/c1ccccc1,-2%,2%,13µM*,6.5µM*,5%
O=C(Nc1ccc(-c2cn3ccsc3n2)cc1)C1CCCC1,6%,1%,15µM*,16µM*,-2%
Cc1ccc(NC(=O)CN(C)S(=O)(=O)c2cnc[nH]2)cc1,nt,nt,15%,-3%,5%
Cc1cccc(C(O)(C(=O)NNc2ccc3ccccc3n2)c2cccc(C)c2)c1,13µM*,10µM*,6.5µM*,6.5µM*,0%
CCc1nc2ccc(C(=O)Nc3ccc(OC)c(OC)c3)cn2c1N(C)Cc1nccs1,nt,nt,15µM*,?,nt
CCN(CC(=O)Nc1ccc2c(c1)OCCO2)C(=O)c1cc(S(=O)(=O)N2CCOCC2)ccc1F,nt,nt,1%,-2%,0%
Clc1ccc(-n2nnnc2-c2ccccc2)cc1,0%,2%,-15%,-10%,-1%
O=C1NC(=O)C(CC(=O)N(Cc2ccco2)C2(C(=O)NC3CCCCC3)CCCCC2)N1 (stereo not given),-4%,-29%,1%,?,2%
CC(C)(CO)Nc1nc(Cl)nc(NC2CCCCC2)n1,-15%,25%,-5%,?,nt
CCC(=O)NC(Nc1cc(C)cc(C)n1)(C(F)(F)F)C(F)(F)F,4%,-11%,1%,-12%,5%
CCc1ccc2[nH]c(=O)c(CN(Cc3cccs3)Cc3nnnn3Cc3ccccc3)cc2c1,nt,nt,?,13µM*,2%
Fc1ccc(C2c3cccn3CCN2C(=S)Nc2cccc(Br)c2)cc1 (stereo not given),?,8.9µM*,?,?,7%
O=C(Nc1cccc(C(F)(F)F)c1)c1cc(-c2ccc(Cl)cc2)on1,nt,nt,?,?,2%
CCN1CCN(c2ccc(S(=O)(=O)N3CCCCC3)cc2NC(=O)C(C)Oc2ccc(F)cc2)CC1 (stereo not given),nt,nt,18µM*,18µM*,nt
COc1cc(OC)cc(C(=O)NNC(=O)C(=O)Nc2cc(OC)c(Cl)cc2OC)c1,-2%,7.9µM*,?,-20%,-3%
Cc1ccc(/C=C2\SC(=S)N(c3cccnc3)C2=O)cc1,19%,32%,4%,17%,4%
SMILES,Gal4-VP16 FLuc,RORg inh,DT40 TDP1 CPT,TDP1 cell noCPT,TDP1 inh
C=CCC[C@@H](Cc1ccc(F)cc1)C(=O)OCCNC(=O)[C@@H](CC=C)CC(=O)N[C@H](CO)Cc1ccccc1,nt,nt,21µM*,?,2%
COc1ccc(Cl)cc1S(=O)(=O)Nc1ccc2c(c1)n(C)c(=O)n2C,-5%,4%,15µM*,?,8%
CCCn1c(=O)c2ccccc2n2c(SCCOc3ccc(Cl)cc3)nnc12,-10%,0%,-11%,-17%,6%
CCN1CCN(Cc2ccc(NC(=O)c3ccc(C)c(NC(=O)c4ccno4)c3)cc2C(F)(F)F)CC1,2%,1%,13µM*,6.5µM*,4%
Cc1cc(C)c(NC(=O)Cn2c(=O)n(Cc3ccc(C(=O)NCc4ccc5c(c4)OCO5)cc3)c(=O)c3ccccc32)c(C)c1,nt,nt,6.5µM*,7.3µM*,5%
CC(=N/O)/C(C)=N\NC(=O)c1ccccn1,5µM*,6.3µM*,?,-2%,3%
COc1ccccc1NC(=O)C1CCCN(S(=O)(=O)c2ccc3[nH]c(=O)ccc3c2)C1 (stereo not given),0%,-30%,21µM*,?,nt
CCOc1ccc(-n2cnnn2)cc1S(=O)(=O)N1CCCCC1,-17%,-18%,-13%,-10%,4%
Cc1ccc(C)c(-n2nnnc2SCC(=O)NCC2CCCO2)c1 (stereo not given),nt,nt,-9%,6%,2%
COC(=O)c1ccc(NC(=O)N2CCC(O)(c3cccnc3)CC2)cc1,?,21%,-14%,-10%,2%
CN(CC(=O)Nc1sccc1C#N)Cc1ccccc1,12%,-4%,?,-20%,-1%
COc1cccc(/C(C)=N/Nc2ccc(S(=O)(=O)N3CCCCC3)cn2)c1,nt,nt,?,2.9µM*,2%
COc1cc(C2NC(=O)NC(c3ccccc3)=C2C(C)=O)c(Br)c(Br)c1O (stereo not given),7%,-29%[1.91 µM],23%,2%,nt
CC(C)CC(=O)NC(=S)Nc1ccc(S(=O)(=O)NC(C)(C)C)cc1,?,?,?,23µM*,3%
Cc1nc2c(c(C)nn2-c2ccccc2)c(C)c1CCC(=O)NCCc1ccccc1,nt,nt,21µM*,21µM*,0%
CC(C)C(NC(=O)c1ccco1)C(=O)NCC(c1ccco1)N1CCCCC1 (stereo not given),0%,-5%,-4%,-9%,2%
Cc1ccc(-c2cnc3ccccc3n2)cc1C,?,10µM*,-1%,-26%,nt
CN(C)S(=O)(=O)c1cccc(NC(=O)COC(=O)c2cn(-c3ccccc3)nc2-c2ccccc2)c1,-9%,?,?,21µM*,0%
O=C(CCCc1ccccc1)NCc1cn2ccsc2n1,25%,?,-6%,-18%,2%

# Screening data deposited in PubChem by National Center for Advancing Translational Sciences (NCATS).
